Measurements reported in PubChem BioAssay (NCATS).
Results filed as inconclusive are left out. The source made the active and inactive calls. The call rests on the fitted dose curve; in most records, active means well fitted curve in the direction sought with a large enough effect; inconclusive means small, poorly fitted or top-dose-only effect, or another doubt; inactive means no such curve, though single readings can be large; an effect the other way counts as inactive or inconclusive.

What was measured:
[1] = qHTS of pediatric cancer cell lines to identify multiple opportunities for drug repurposing: Primary screen for SK-N-SH cells (AID 1347098); conditions: SK-N-SH viability, CellTiter-Glo luminescence, 48 h; series mostly up to 57 µM;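 further: DMSO served as neutral control and bortezomib at 2.3 µM as positive control; on the % scale 0 is the no-effect control and ±100 the full control effect; nearly all actives have a fitted effect of over 65% in size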
Procedure, shortened: (§1)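 Cells (500-1,000/well) rested 5 h, then received compounds for 48 h; metabolically active cells were measured by CellTiter-Glo luminescence. Final concentrations spanned up to 46 µM (MIPE, 11-point) or 0.59 nM-46 µM (NPC, 8-point) in primary screens, 11-point in follow-ups.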

[2] = qHTS of pediatric cancer cell lines to identify multiple opportunities for drug repurposing: Primary screen for NB1643 cells (AID 1347099); conditions: NB1643 neuroblastoma viability, CellTiter-Glo luminescence, 48 h; series mostly up to 46 µM;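 further: plate controls were DMSO neutral control for no effect and bortezomib positive control for full effect; nearly all actives have a fitted effect of over 50% in size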
Procedure, shortened: (§2)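 Viability was measured as metabolically active cells after 48 hours of treatment, read by CellTiter-Glo luminescence. Compounds were tested at multiple final concentrations, giving concentration-response curves.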

[3] = qHTS of pediatric cancer cell lines to identify multiple opportunities for drug repurposing: Primary screen for LAN-5 cells (AID 1347100); conditions: LAN-5 neuroblastoma viability, CellTiter-Glo luminescence, 48 h; series mostly up to 46 µM;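 further: plate controls were DMSO neutral control for no effect and bortezomib positive control for full effect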
Procedure, shortened: (§3)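 Viability after 48 h compound treatment at 37C, 500-1,000 cells/well, read as ATP luminescence with CellTiter-Glo. Primary screens used 11-point (MIPE, 0.78 nM-46 µM) or 8-point (NPC, 0.59 nM-46 µM) final concentrations; follow-up screens used 11-point dilutions.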

[4] = qHTS of pediatric cancer cell lines to identify multiple opportunities for drug repurposing: Primary screen for BT-12 cells (AID 1347101); conditions: BT-12 viability, CellTiter-Glo luminescence, 48 h; series mostly up to 57.3 µM;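 further: plate controls were DMSO for no effect and bortezomib positive control for full effect; nearly all actives have a fitted effect of over 25% in size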
Procedure, shortened: as §1

[5] = qHTS of pediatric cancer cell lines to identify multiple opportunities for drug repurposing: Primary screen for Rh18 cells (AID 1347102); conditions: Rh18 rhabdomyosarcoma viability, CellTiter-Glo luminescence, 48 h; series mostly up to 46 µM; further: on the % scale 0 is the no-effect control and ±100 the full control effect; nearly all actives have a fitted effect of over 65% in size
Procedure, shortened: as §3

[6] = qHTS of pediatric cancer cell lines to identify multiple opportunities for drug repurposing: Primary screen for OHS-50 cells (AID 1347103); conditions: OHS-50 osteosarcoma viability, CellTiter-Glo luminescence, 48 h; series mostly up to 57.3 µM;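 further: plate controls were DMSO neutral control for no effect and bortezomib positive control for full effect; nearly all actives have a fitted effect of over 40% in size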
Procedure, shortened: as §1

[7] = qHTS of pediatric cancer cell lines to identify multiple opportunities for drug repurposing: Primary screen for RD cells (AID 1347104); conditions: RD rhabdomyosarcoma viability, CellTiter-Glo luminescence, 48 h; series mostly up to 46 µM;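 further: plate controls were DMSO for no effect and bortezomib for full effect; nearly all actives have a fitted effect of over 55% in size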
Procedure, shortened: as §2

[8] = qHTS of pediatric cancer cell lines to identify multiple opportunities for drug repurposing: Primary screen for MG 63 (6-TG R) cells (AID 1347105); conditions: MG 63 (6-TG R) viability, CellTiter-Glo, 48 h; series mostly up to 46 µM; further: on the % scale 0 is the no-effect control and ±100 the full control effect; nearly all actives have a fitted effect of over 50% in size
Procedure, shortened: as §2

[9] = qHTS of pediatric cancer cell lines to identify multiple opportunities for drug repurposing: Primary screen for control Hh wild type fibroblast cells (AID 1347106); conditions: Hh wild-type fibroblast viability, CellTiter-Glo luminescence, 48 h; series mostly up to 46 µM;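 further: on the % scale 0 is the no-effect control and ±100 the full control effect; a drop in luminescence marks cytotoxicity and a rise apparent proliferation; nearly all actives have a fitted effect of over 55% in size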
Procedure, shortened: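 Cells (500-1,000/well) in growth media were settled 5 h at 37 degrees C, then given compounds for 48 h. Viability was read as CellTiter-Glo luminescence. Primary runs used MIPE at 11 points (0.78 nM-46 µM) and NPC at 8 points (0.59 nM-46 µM); follow-ups used 11 points.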

[10] = qHTS of pediatric cancer cell lines to identify multiple opportunities for drug repurposing: Primary screen for Rh30 cells (AID 1347107); conditions: Rh30 rhabdomyosarcoma viability, CellTiter-Glo luminescence, 48 h; series mostly up to 46 µM; further: on the % scale 0 is the no-effect control and ±100 the full control effect; nearly all actives have a fitted effect of over 75% in size
Procedure, shortened: as §3

[11] = qHTS of pediatric cancer cell lines to identify multiple opportunities for drug repurposing: Primary screen for Rh41 cells (AID 1347108); conditions: Rh41 rhabdomyosarcoma viability, CellTiter-Glo luminescence, 48 h; series mostly up to 46 µM;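 further: luminescence drop marks cytotoxic hits; nearly all actives have a fitted effect of over 70% in size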
Procedure, shortened: as §2

CC(NN)c1ccccc1 (centres undefined)
inactive: Potency [1] | Potency [2] | Potency [3] | Potency [4] | Potency [5] | Potency [6] | Potency [7] | Potency [8] | Potency [9] | Potency [10] | Potency [11]

COc1cc(C(=O)NC2CCCNC2)cc(OC)c1OC (centres undefined)
inactive: Potency [1] | Potency [2] | Potency [3] | Potency [4] | Potency [5] | Potency [6] | Potency [7] | Potency [8] | Potency [9] | Potency [10] | Potency [11]

Cc1coc2ccccc2c1=O
inactive: Potency [1] | Potency [2] | Potency [3] | Potency [4] | Potency [5] | Potency [6] | Potency [7] | Potency [8] | Potency [9] | Potency [10] | Potency [11]

CC(=O)OCC[N+](C)(C)C
inactive: Potency [1] | Potency [2] | Potency [3] | Potency [4] | Potency [5] | Potency [6] | Potency [7] | Potency [8] | Potency [9] | Potency [10] | Potency [11]

O=C(Oc1ccccc1)c1cccc(C(=O)Oc2ccccc2)c1
inactive: Potency [1] | Potency [2] | Potency [3] | Potency [4] | Potency [5] | Potency [6] | Potency [7] | Potency [8] | Potency [9] | Potency [10] | Potency [11]

CCN(CC)C(=O)C1CN2CCc3cc(OC)c(OC)cc3C2CC1OC(C)=O (centres undefined)
inactive: Potency [1] | Potency [2] | Potency [3] | Potency [4] | Potency [5] | Potency [6] | Potency [7] | Potency [8] | Potency [9] | Potency [10] | Potency [11]

CC(C)(C)c1cc(C=O)cc(C(C)(C)C)c1O
inactive: Potency [1] | Potency [2] | Potency [3] | Potency [4] | Potency [5] | Potency [6] | Potency [7] | Potency [8] | Potency [9] | Potency [10] | Potency [11]

O=C(O)c1[nH]n(-c2ccc(S(=O)(=O)O)cc2)c(=O)c1N=Nc1ccc(S(=O)(=O)O)cc1
inactive: Potency [1] | Potency [2] | Potency [3] | Potency [4] | Potency [5] | Potency [6] | Potency [7] | Potency [8] | Potency [9] | Potency [10] | Potency [11]

CC(=O)c1ccc(O)c(C(N)=O)c1
inactive: Potency [1] | Potency [2] | Potency [3] | Potency [4] | Potency [5] | Potency [6] | Potency [7] | Potency [8] | Potency [9] | Potency [10] | Potency [11]

CC(=O)OC[C@H]1O[C@@H](OC(C)=O)[C@H](OC(C)=O)[C@@H]1OC(C)=O
inactive: Potency [1] | Potency [2] | Potency [3] | Potency [4] | Potency [5] | Potency [6] | Potency [7] | Potency [8] | Potency [9] | Potency [10] | Potency [11]

C/C(=C1\CCOC(=O)S1)N(C=O)Cc1cnc(C)nc1N
inactive: Potency [1] | Potency [2] | Potency [3] | Potency [4] | Potency [5] | Potency [6] | Potency [7] | Potency [8] | Potency [9] | Potency [10] | Potency [11]

C/C(=N/NC(=O)c1ccncc1)C(=O)O
inactive: Potency [1] | Potency [2] | Potency [3] | Potency [4] | Potency [5] | Potency [6] | Potency [7] | Potency [8] | Potency [9] | Potency [10] | Potency [11]

NS(=O)(=O)c1ccc(N2CCCCS2(=O)=O)cc1
inactive: Potency [1] | Potency [2] | Potency [3] | Potency [4] | Potency [5] | Potency [6] | Potency [7] | Potency [8] | Potency [9] | Potency [10] | Potency [11]

CC(C)(C)NCC(O)COc1ccccc1OCC1CCCO1 (centres undefined)
inactive: Potency [1] | Potency [2] | Potency [3] | Potency [4] | Potency [5] | Potency [6] | Potency [7] | Potency [8] | Potency [9] | Potency [10] | Potency [11]

NCC[C@H](O)C(=O)N[C@@H]1C[C@H](N)[C@@H](O[C@H]2O[C@H](CN)[C@@H](O)[C@H](O)[C@@H]2O)[C@H](O)[C@@H]1O[C@H]1O[C@H](CO)[C@@H](O)[C@H](N)[C@@H]1O
inactive: activity change, negative = cytotoxic [1] -13.1% [at 0.741 µM] | activity change, negative = cytotoxic [2] 2.83% [at 0.597 µM] | activity change, negative = cytotoxic [3] 0.172% [at 0.597 µM] | activity change, negative = cytotoxic [4] 5.54% [at 0.745 µM] | activity change, negative = cytotoxic [5] 1.72% [at 0.597 µM] | activity change, negative = cytotoxic [6] 17.5% [at 0.73 µM] | activity change, negative = cytotoxic [7] 8.3% [at 0.597 µM] | activity change, negative = cytotoxic [8] -9.26% [at 0.597 µM] | activity change, negative = cytotoxic [9] -6.47% [at 0.597 µM] | activity change, negative = cytotoxic [10] 20.7% [at 0.597 µM] | activity change, negative = cytotoxic [11] 34.1% [at 0.597 µM]

OC1(c2ccc(Cl)cc2)CCNCC1
inactive: Potency [1] | Potency [2] | Potency [3] | Potency [4] | Potency [5] | Potency [6] | Potency [7] | Potency [8] | Potency [9] | Potency [10] | Potency [11]

CC(=O)/C=C/C=C1/C2CCC(C2)C1(C)C (centres undefined)
inactive: Potency [1] | Potency [2] | Potency [3] | Potency [4] | Potency [5] | Potency [6] | Potency [7] | Potency [8] | Potency [9] | Potency [10] | Potency [11]

Cc1cccc(C)c1NC(=O)c1cc(S(N)(=O)=O)c(Cl)cc1O
inactive: Potency [1] | Potency [2] | Potency [3] | Potency [4] | Potency [5] | Potency [6] | Potency [7] | Potency [8] | Potency [9] | Potency [10] | Potency [11]

O=C(OCC1(COC(=O)c2cccnc2)CCCC(COC(=O)c2cccnc2)(COC(=O)c2cccnc2)C1O)c1cccnc1
inactive: Potency [1] | Potency [2] | Potency [3] | Potency [4] | Potency [5] | Potency [6] | Potency [7] | Potency [8] | Potency [9] | Potency [10] | Potency [11]
